# The panel holds about 83,000 compounds, 20% with a hit somewhere; the sample as a whole holds those more often.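 48-hour exposure, single concentration, 96-well plates; percent growth endpoint where 0 means no net growth. Active: below 10.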 A number with no mark means an inactive call. The source made the active and inactive calls.
# What was measured:
# Experiment in all cases: NCI-60 one-dose screen, 48 h (100 = growth as untreated, 0 = no growth, -100 = all killed)
# Details in all cases: 10 µM unless noted
# BT-549 breast = test system: BT-549 breast
# MDA-MB-435 melanoma = test system: MDA-MB-435 melanoma
# SW-620 colon = test system: SW-620 colon
# MCF7 breast = test system: MCF7 breast
# HCT-116 colon = test system: HCT-116 colon
# HCC-2998 colon = test system: HCC-2998 colon
# KM12 colon = test system: KM12 colon
Compound,growth (BT-549 breast),growth (MDA-MB-435 melanoma),growth (SW-620 colon),growth (MCF7 breast),growth (HCT-116 colon),growth (HCC-2998 colon),growth (KM12 colon)
O=C1OC(c2ccc(-c3ccccc3)cc2)=C/C1=C/c1cccs1,92%,99%,105%,41.6%,93.3%,112%,88.1%
COc1cc(C2CC(c3ccc(C)cc3)=NN2C(C)=O)ccc1Oc1ccnc2cc(Cl)ccc12 (stereo unspecified),59.1%,100%,66.3%,73.6%,52.8%,83.3%,85.3%
CCCCCCCCSc1ncnc2c1ncn2CO,84.6%,82.6%,93.8%,75.7%,66.8%,109%,88.2%
Fc1ccc(-c2nc(Nc3ccc(-c4nc5ccccc5[nH]4)cc3)nc(N3CCOCC3)n2)cc1,-73.6% (active),-86.1% (active),-74.2% (active),-73.8% (active),-85.5% (active),-89.9% (active),-91.3% (active)
Cc1cc2c(cc1C)Nc1sc(NC(=O)CN3CCN(C)CC3)nc1C(=O)N2,109%,111%,116%,97.5%,101%,101%,102%
c1ccc(-c2nnc(Nc3nnc(-c4ccccc4)s3)s2)cc1,106%,106%,98%,67.6%,97.9%,108%,113%
CC(c1cc(Cl)ccc1O)c1cc(Cl)ccc1O,44.7%,-2.51% (active),30.6%,20.1%,15.2%,63%,31.8%
CCC(c1ccccc1)c1noc(CCN(CC)CC)n1 (stereo unspecified),84.6%,110%,120%,86.5%,92%,106%,105%
CC/C(=C\c1ccc(N(C)C)cc1)c1ccncc1,65.8%,-6.41% (active),19.9%,28.8%,22.2%,66.6%,20.4%
CC(C)[O-].CC(C)[O-].CN(CCN(C)Cc1cc(F)cc(F)c1[O-])Cc1cc(F)cc(F)c1[O-].[Ti+4],-1.16% (active),-24.5% (active),0.502% (active),-42.2% (active),-0.794% (active),57%,-30.7% (active)
Cc1cc(C(C)(C)C)cc(C)c1CC1=NCCN1,98.3%,100%,108%,113%,112%,96.4%,103%
COc1ccc2nc(-c3ccc(-n4cncc4-c4ccc(OC)c(N)c4)cc3)sc2c1,102%,105%,97.4%,82.1%,98.4%,111%,105%
CCCCC(C#N)C(N)=O (stereo unspecified),114%,114%,111%,97.7%,98.4%,104%,119%
O=c1c(O)cccn1CCCNCCCN(CCCn1cccc(O)c1=O)CCCn1cccc(O)c1=O,113%,104%,99.1%,104%,108%,101%,106%
Cc1ccc2c(c1)C(=O)/C(=C/c1ncc([N+](=O)[O-])n1C)O2,-25.9% (active),-80.6% (active),-32.5% (active),-1.55% (active),7.67% (active),-44% (active),-48.4% (active)
COc1ccc(Cn2c(NCCCN(C)C)nc(=O)n(Cc3ccc(F)cc3)c2=O)cc1,92.5%,102%,100%,87.9%,93.8%,101%,99.8%
COc1ccc2[nH]cc(/C=C3/C(=O)Nc4ccc(F)cc43)c2c1,134%,93.8%,101%,56.3%,86%,93%,27%
O=C1/C(=C/c2ccc3cccc(Cl)c3n2)SC(=S)N1CCc1ccc(O)cc1,95.2%,85.5%,95%,86.3%,99.2%,118%,84.8%
N=C(N)/N=C(\CCc1nc2ccccc2[nH]1)c1nc2ccccc2[nH]1,104%,109%,104%,86.3%,102%,100%,103%
CC(C)[C@]12O[C@H]1[C@@H]1O[C@]13[C@]1(O[C@H]1C[C@H]1C4=C(CC[C@@]13C)C(=O)OC4)[C@@H]2OC(=O)CN(C)C,-18.2% (active),-76.4% (active),0.523% (active),18.1%,4.59% (active),-37.2% (active),2.83% (active)
c1ccc(N2CCN(c3nncc4ccccc34)CC2)nc1,104%,104%,104%,105%,103%,117%,104%
CSc1nc2c(c(=O)[nH]1)C(c1ccc(Cl)cc1)C1=C(N2)/C(=C/c2ccc(Cl)cc2)CNC1 (stereo unspecified),24.8%,34.5%,-9.84% (active),13%,-69.5% (active),17.3%,-24% (active)

Compound,growth (BT-549 breast),growth (MDA-MB-435 melanoma),growth (SW-620 colon),growth (MCF7 breast),growth (HCT-116 colon),growth (HCC-2998 colon),growth (KM12 colon)
C/C(=N/N=C(N)N)c1ccc(Cl)cc1,-0.709% (active),71.7%,112%,83.9%,85.7%,57.8%,93.2%
CCSc1nnc2n(Cc3ccccc3)c(=O)c3c(C)c(C(N)=O)sc3n12,88.9%,105%,109%,96.8%,100%,101%,105%
CCCCCCCC1(C)NC(=O)NC1=O (stereo unspecified),121%,123%,100%,97.6%,103%,140%,113%
CN(C)CCCN1c2nc3ccccc3cc2Sc2cc3ccccc3nc21,-100% (active),-67% (active),-93.5% (active),-97.9% (active),-62.8% (active),-71.3% (active),-72.4% (active)
O=[N+]([O-])c1cnc(Sc2ccncn2)c([N+](=O)[O-])c1,111%,91.1%,26.4%,56.1%,-59% (active),102%,107%
COc1ccc2c(c1)/C(=C\c1c[nH]c3ccc(F)cc13)C(=O)N2,106%,91.5%,107%,60.3%,80%,92.7%,21.1%
COc1ccc(/C=N/NC(=O)c2ccc(S(C)(=O)=O)cc2)cc1OC,109%,109%,99.8%,92.4%,89%,98.5%,95.8%
Cc1ccc(NC(=O)COC(=O)c2ccc(S(=O)(=O)N3CCCCCC3)cc2)cc1,141%,107%,107%,102%,103%,91.5%,97.7%
C/C(=C\CCc1ccsc1)CC/C=C(\C)CCCN1CCC(CO)CC1,36.2%,13%,-29.8% (active),16%,-2.6% (active),-14.9% (active),5.04% (active)
COC(=O)CC1=C(C)/C(=C/c2[nH]c(-c3ccc[nH]3)cc2OC)N=C1C,22.3%,-4.71% (active),4.66% (active),-3.82% (active),-33.6% (active),11.3%,10.2%
CCCCCCCCCCCCCCCCCC1=NC(C)(C)CN1CCO,58.9%,-60.1% (active),-60.4% (active),-59.5% (active),-67% (active),-87.6% (active),-76.3% (active)
COc1ccc(-c2cc(Cc3cccs3)c(=O)n(Cn3ccc4ccccc43)n2)cc1,116%,90.8%,114%,95.2%,106%,107%,110%
O=C(CCc1nnc(Cn2cncn2)o1)c1nc2ccccc2[nH]1,112%,103%,113%,91%,111%,112%,114%
COc1cc2c(c(OC)c1OC)CCc1cnoc1-2,101%,103%,114%,104%,176%,90.1%,106%
O=C1CN(CO)C(=O)CN1CO,113%,103%,95.9%,101%,103%,104%,105%
COc1ccc(-c2cc(C(=O)Nc3nc4cc(C)c(C)cc4s3)nc3cc(-c4ccccc4)nn23)cc1OC,122%,96.8%,47.3%,99%,108%,99.7%,112%
Cc1nn(-c2ccc(Br)cc2)c2nc3c(nc12)C(=O)C(=O)c1ccccc1-3,94.7%,110%,93.5%,67.3%,86.3%,93%,103%
O=C(C=C=Nc1ccccc1)C(=O)N=C=Cc1ccccc1,-7.61% (active),50.7%,-26.3% (active),25.9%,-36.3% (active),74.1%,81.5%
COc1cc(C(=O)/C=C/c2cccnc2Nc2ccccc2)cc(OC)c1OC,-55.5% (active),-23.3% (active),-84% (active),-73% (active),-94.9% (active),-76.7% (active),-88.2% (active)
ClC1=C(Cl)C(Cl)=C(Cl)C1=Cc1ccc(Cl)cc1,-38.9% (active),-42.3% (active),-83.9% (active),25%,-84.1% (active),30.9%,-69.6% (active)
C[N+]1(CCC[N+]2(C)C[C@@H]3[C@H](C2)[C@@H]2C=C[C@H]3C2)CCOCC1 (stereo partly specified),103%,113%,106%,107%,105%,112%,108%

# — PubChem BioAssay (NCI)
